Only some compounds are listed: those with a hit (about 19% of all), similar ones and a draw of the others.
IL-1B inflam inh: inflammasome signaling inhibition, IL-1 beta readout; THP-1 LPS/ATP IL-1B secretion, AlphaLISA, 16 h; active compounds read low; AID 743279; 360,000 tested, 4.7% active; activity change, % at 57.5 µM; in the data active = activity change below about -50%; inconclusive = mostly about -30% to -49%
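THP-1 cells pretreated 1 hr with compounds (up to 57.5 uM final), then stimulated with LPS (250 ng/mL final) plus ATP (1.25 mM final); secreted IL-1B measured by AlphaLISA after 16 hr, decreased signal indicating inhibition.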
HT1080 IDH1KD tx: kills HT-1080 cells with IDH1 knockdown; HT-1080 IDH1 knockdown viability, ATP luminescence, 48 h; Potency, µM (titrated, usually from 46.1 µM), without a hit: at the top dose activity, negative = toxicity, most hits filed as cytotoxic; 360,000 tested, 2% active; AID 686971;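 also: potency is read from the fitted curve at half-maximal effect; 0% = DMSO wells and -100% = cell-free medium wells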
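IDH1KD HT-1080 cells, 750/well, RPMI + 5% FBS; compound pinned after 2 h settling; 48 h, 37 °C; CellTiter-Glo luminescence; % activity normalised to DMSO and no-cell wells; curves fitted, classed by r2 and efficacy.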
TDP1 cell noCPT: qHTS for Inhibitors of human tyrosyl-DNA phosphodiesterase 1 (TDP1): qHTS in cells in absence of CPT. DT40 Tdp1-/- hTDP1 cells, no CPT, ATP luminescence, 48 h. Potency, µM (titrated, usually from 46.2 µM), for inactives: top-dose activity change, negative = growth inhibition, usual class: inhibitors. 420,000 tested, 15% active; also: potency is read from the fitted curve at half-maximal effect; nearly all actives have a fitted effect of over 55% in size
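Chicken DT40 Tdp1-/- cells stably complemented with human TDP1 were seeded at 400 cells/well with DMSO in place of 20 nM camptothecin. After compound pinning, cells grew at least 48 hr at 37 °C; viability read by CellTiter-Glo luminescence.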
DT40 TDP1 CPT: DT40-hTDP1 cell growth loss with CPT; 420,000 tested, 12% active; Potency, µM (doses to about 46.2 µM), for inactives: at the top dose activity change, negative = growth inhibition, hits mostly inhibitors; chicken DT40 Tdp1-/-;hTDP1 cells + 20 nM CPT, ATP luminescence, 48 h; also: potency is read from the fitted curve at half-maximal effect; nearly all actives have a fitted effect of over 55% in size
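Chicken DT40 Tdp1-/- cells stably complemented with human TDP1 were seeded at 400 cells/well in medium containing 20 nM camptothecin, exposed to pin-transferred compounds, and grown at 37 °C for at least 48 hr. Viability was read as ATP luminescence.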
HT1080-NT tox: kills 2HG-producing HT-1080-NT fibrosarcoma cells. Potency, µM (doses to about 46.1 µM), for inactives: top-dose activity, negative = less viability, most hits filed as cytotoxic. 360,000 tested, 1.6% active. HT-1080-NT fibrosarcoma viability, CellTiter-Glo ATP luminescence, 48 h;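 also: NT is the 2HG producing partner of a matched IDH1 knockdown line; potency is read from the fitted curve at half-maximal effect; 0% = DMSO-treated cells and -100% = media-only wells without cells; nearly all actives have a fitted effect of over 55% in size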
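750 cells/well, RPMI + 5% FBS; 2 h settle, compound pin-transfer, 48 h at 37 degrees C. CellTiter-Glo 10 min RT, luminescence. Normalized to DMSO and media-only wells.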
* = called active by the depositor; ? = inconclusive; nt = not tested or not shown; [ ] = another dose, or the depositor's remark. Unless noted, calls follow the shape of the dose curve; as a rule, active = well fitted curve in the direction sought with a large enough effect; inconclusive = small, poorly fitted or top-dose-only effect, or another doubt; inactive = no such curve, though single readings can be large; an effect the other way counts as inactive or inconclusive. Unless noted, % is scaled to controls: 0 for no effect and ±100 for the full control effect.

SMILES	IL-1B inflam inh	HT1080 IDH1KD tx	TDP1 cell noCPT	DT40 TDP1 CPT	HT1080-NT tox
COc1cc(CN2CCC3(CCC(CNC(=O)c4ccco4)O3)CC2)ccc1O (stereo not drawn)	nt	nt	-2.6%	11.8%	nt
CC(=O)c1cc(F)ccc1OCC(=O)N1CCCc2ccccc21	10.5	10.2%	?	?	11.3%
C/C(N)=C(/C#N)C(=O)CSc1nnc(SCc2ccc(Cl)cc2)s1	-1.2	20.6µM*	16.4µM*	13µM*	-17.1%
CC(C)(C)c1ccc(C(=O)NC(=S)N2CCCC2)cc1	-14.9	-14.1%	?	-20.3%	-6.4%
Cc1cccc(-n2ccnc2SCC(=O)Nc2ccc(F)cc2F)c1C	nt	nt	20.6µM*	16.4µM*	nt
CSc1nc(N)c(C(=O)Nc2ccc([N+](=O)[O-])cc2)s1	-74.6*	20.7%	?	-9.1%	12.0%
CN1CCN(C2=C(NS(=O)(=O)c3cccs3)C(=O)c3ccccc3C2=O)CC1	68.7	?	20.6µM*	16.4µM*	?
COc1ccc(CN2CCNC(=O)C2CC(=O)N(C)CC2CCOCC2)cc1C (stereo not drawn)	11.0	2.6%	-4.6%	-4.9%	7.3%
COc1ccc(OC)c(CNS(=O)(=O)c2ccc(-c3coc(C)n3)cc2)c1	nt	nt	20.6µM*	?	nt
Cc1ccccc1-n1c(=O)c2c3c(sc2n2cnnc12)CCCC3	nt	nt	16.4µM*	14.6µM*	nt
COC(=O)c1ccc(C)c(-n2c(=O)n(Cc3ccccc3)c(=O)c3[nH]cnc32)c1	32.9	-2.6%	20.6µM*	?	-4.6%
CC1=NN(C(=O)c2cccnc2)C(O)(C(F)(F)F)C1 (stereo not drawn)	11.2	?	-11.8%	-12.1%	?
CC1Sc2ccc(S(=O)(=O)NCCc3ccccc3)cc2NC1=O (stereo not drawn)	-2.1	0.0%	23.1µM*	20.6µM*	-5.1%
CC(C)(C)c1ccc(CC(=O)N2CCC2(C)C(=O)NS(=O)(=O)c2ccc(C#N)cc2)cc1 (stereo not drawn)	23.2	4.5%	9.7%	5.1%	2.5%
O=C(/C=C/c1ccco1)NC(=S)Nc1nc(-c2ccc(Cl)cc2)cs1	-8.3	-7.7%	4.61µM*	5.17µM*	-1.5%
CCCCn1nc2cc(C(=O)NCC34CC5CC(CC(C5)C3)C4)ccc2c1OCC	-23.2	-4.0%	16.4µM*	?	-20.5%
NC(=O)CSc1oc(-c2ccco2)nc1S(=O)(=O)c1ccccc1	-6.7	4.0%	13.5%	1.0%	21.9%
CCOc1ccc(C2CC(=O)N(Nc3ccc([N+](=O)[O-])cc3[N+](=O)[O-])C2=O)cc1 (stereo not drawn)	-14.3	-0.8%	10.6%	11.4%	4.8%
CC1CN(S(=O)(=O)c2cccc(C(=O)Nc3ccc(N4CCCCC4)cc3)c2)CC(C)O1 (stereo not drawn)	1.7	16.8%	-12.5%	1.2%	12.5%
COc1cc(/C(C)=N/NC(=O)Cc2c(C)[nH][nH]c2=O)ccc1O	8.1	13.4%	5.2%	-3.4%	17.6%
O=C(c1cccc(C(F)(F)F)c1)N1CCc2c([nH]c3ccccc23)C1C(F)(F)F (stereo not drawn)	-83.1*	?	?	?	?
CCN(CC)C(=O)CSc1nc2ccccc2c(=O)n1-c1cccc(OC)c1	?	0.5%	14.6µM*	?	-14.6%
CN(CCc1ccccc1)C(=O)c1ccc(NC(=O)Cc2ccc(NC(=O)C3CCN(S(=O)(=O)c4cccc([N+](=O)[O-])c4)CC3)cc2)cc1	36.5	-5.9%	9.2µM*	?	?
Cc1ccc(S(=O)(=O)Oc2cccc([N+](=O)[O-])c2)cc1	-18.8	-18.4%	?	10.3µM*	-16.3%
O=C(CSc1nc2ncc(Br)cc2[nH]1)Nc1ccccc1-c1ccccc1	-6.6	?	?	16.4µM*	?
SMILES	IL-1B inflam inh	HT1080 IDH1KD tx	TDP1 cell noCPT	DT40 TDP1 CPT	HT1080-NT tox
Cc1cc(-c2ccc(S(=O)(=O)Nc3cccc(C)c3C)s2)on1	nt	nt	2.59µM*	2.91µM*	nt
CN(C)CCN(C(=O)c1ccc2ccccc2c1)c1nc2ccc(F)cc2s1	-19.2	-0.9%	-20.9%	-18.5%	3.4%
COCCNC(=O)c1ccc2c(=O)n(CCc3ccccc3)c(SCC(=O)CC(=O)OC)nc2c1	nt	nt	20.6µM*	?	nt
Cc1ccc2nc(-c3cccs3)c(Nc3ccccc3)n2c1	nt	19.1%	?	?	18.2%
O=C(COC(=O)C12CC3CC(CC(Br)(C3)C1)C2)Nc1cccnc1Cl	-5.5	12.9%	0.6%	?	0.6%
CC(=O)N1CCCc2cc(S(=O)(=O)N3CCCC(C(=O)Nc4ccc(F)cc4F)C3)ccc21 (stereo not drawn)	nt	nt	20.6µM*	?	nt
O=C(Nc1ccc(NC(=O)c2cccs2)cc1)c1ccccc1	?	-7.7%	-16.8%	-3.1%	2.1%
Cc1ccsc1C(=O)OCC(=O)N1C(C)CCCC1C (stereo not drawn)	-2.6	2.3%	-23.6%	1.0%	2.2%
CCCCn1nnnc1C(C1CC1)N1CCN(C/C=C/c2ccccc2)CC1 (stereo not drawn)	-19.7	-19.3%	16.4µM*	?	-9.9%
CCN1C(=O)C(Cc2nc3ccccc3c(=O)n2-c2ccccc2)c2cc(Br)ccc21 (stereo not drawn)	nt	nt	5.8µM*	5.8µM*	nt
Cc1ccc(-c2cc(-c3ccc(F)cc3)n[nH]2)c(O)c1	-61.3*	18.4µM*	?	?	25.9µM*
CCc1ccc(S(=O)(=O)Nc2ccc(-c3ccc(N4CCCC4)nn3)cc2)cc1	nt	nt	-15.3%	-21.8%	nt
Oc1c(C(Nc2cccnc2)c2ccc(C(F)(F)F)cc2)ccc2cccnc12 (stereo not drawn)	nt	nt	8.91µM*	?	nt
CC1CCCC(C)N1CCCNC(=O)C1CCCN(c2ncnc3c2nc2n3CCCCC2)C1 (stereo not drawn)	8.5	11.4%	-10.4%	-3.5%	-5.1%
Cc1sc2ncnc(Sc3nnnn3-c3ccc(Cl)cc3)c2c1C	-69.5*	?	?	?	?
Cc1cc(C)cc(N2CCn3c2nc2c3c(=O)n(CCCc3ccccc3)c(=O)n2C)c1	nt	nt	-7.4%	-1.0%	nt
COc1ccccc1-c1coc2c(CN3CCOCC3)c(O)ccc2c1=O	10.7	13.1%	5.5%	12.9%	13.8%
O=C(Nc1ccc(Cl)c(S(=O)(=O)N2CCOCC2)c1)C1CCCC1	14.9	0.0%	?	-19.7%	2.3%
CC(Cc1cccs1)NC(=O)Nc1cccc(Cl)c1 (stereo not drawn)	-1.3	-9.6%	?	?	-15.0%
O=C(COc1ccccc1)Nc1nnc(SCc2cc(=O)c3ccccc3[nH]2)s1	nt	nt	?	-23.4%	nt
COc1cccc(-c2cc3nc(NCc4ccccc4F)n(C)c(=O)c3s2)c1	-14.9	-11.4%	16.4µM*	23.1µM*	-2.0%

High-throughput results: PubChem BioAssay, National Center for Advancing Translational Sciences (NCATS)
